The record followed here is PubChem BioAssay (NCI).

Some test systems named below: DU-145 prostate; K-562 leukemia; MALME-3M melanoma; MDA-MB-231 breast; RXF 393 renal; SF-268 CNS; SF-295 CNS; SF-539 CNS; UACC-257 melanoma; M14 melanoma; HCT-15 colon; HT29 colon; SNB-75 CNS; SNB-19 CNS; U251 CNS; PC-3 prostate; SK-MEL-5 melanoma; UACC-62 melanoma; LOX IMVI melanoma; SK-MEL-28 melanoma.
What all share (assay): NCI-60 one-dose screen, 48 h (100 = growth as untreated, 0 = no growth, -100 = all killed)
What all share (settings): 10 µM unless noted

Each structure is given as a SMILES string. The panel holds about 83,000 compounds, 20% with a hit somewhere; the sample as a whole holds those more often.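 Each cell line was grown in a 96-well plate and treated with one concentration of compound for 48 hours. Values below 10 were considered active.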 A number with no mark means an inactive call. Active and inactive are the calls of the source.

As to `CC[C@]12C=CCN3CC[C@@]4(c5cc(NC(=O)CCC(=O)OCc6cn(Cc7ccc(F)cc7)nn6)c(OC)cc5N(C)[C@H]4[C@@](O)(C(=O)OC)[C@@H]1OC(C)=O)[C@@H]32`, the growth in the assay on DU-145 prostate is 104%; in the assay on K-562 leukemia, 99.8%; with MALME-3M melanoma it was 99.5%; with MDA-MB-231 breast it was 98.9%; with RXF 393 renal, 103%; with SF-268 CNS it was 95.7%. Besides, the growth in the assay with SF-295 CNS is 103%; in the assay with SF-539 CNS it was 96.9%; in the assay on UACC-257 melanoma, 102%; in the assay on M14 melanoma it was 103%; in the assay on HCT-15 colon it was 105%; in the assay with HT29 colon, 103%. The growth is 97% in the assay on SNB-75 CNS; 98.5% with SNB-19 CNS; 101% in the assay with U251 CNS; 93.8% with PC-3 prostate; 112% in the assay with SK-MEL-5 melanoma; 98% in the assay on UACC-62 melanoma. In addition, the growth in the assay on LOX IMVI melanoma is 99.3%; in the assay on SK-MEL-28 melanoma, 109%.
In the case of `O=C(Nc1cccnc1Nc1ccc(F)cc1)c1cn(Cc2cccc(Oc3ccccc3)c2)nn1`, the growth in the assay on DU-145 prostate is 84.5%; in the assay on K-562 leukemia it was 18.8%; in the assay with MALME-3M melanoma it was 60.9%; in the assay with MDA-MB-231 breast, 61.1%; with RXF 393 renal it was 74.2%; in the assay with SF-268 CNS, 54.8%. For the same molecule, the growth in the assay on SF-295 CNS is 67.7%; with SF-539 CNS it was 63.7%; with UACC-257 melanoma, 87.4%; with M14 melanoma, 37.1%; with HCT-15 colon, 43.4%; in the assay with HT29 colon, 53.1%. The growth in the assay on SNB-75 CNS was 65.6%; in the assay on SNB-19 CNS, 67.8%; in the assay on U251 CNS, 51.4%; in the assay with PC-3 prostate it was 61.6%; in the assay with SK-MEL-5 melanoma it was 39.3%; in the assay with UACC-62 melanoma, 44.8%. The growth is 48.5% with LOX IMVI melanoma and 68.7% in the assay with SK-MEL-28 melanoma.
Consider `O=C(CN1C(=O)CCC1=O)Nc1ncc(Cc2ccc(F)cc2)s1`, for which the growth in the assay on DU-145 prostate was 106%; with K-562 leukemia it was 98.5%; with MALME-3M melanoma it was 99.8%; in the assay with MDA-MB-231 breast, 97.4%; in the assay with RXF 393 renal it was 109%; with SF-268 CNS, 91.2%. In addition, the growth in the assay on SF-295 CNS is 99.3%; with SF-539 CNS, 98.7%; in the assay with UACC-257 melanoma, 98.5%; in the assay with M14 melanoma, 103%; in the assay on HCT-15 colon, 102%; with HT29 colon, 106%. For the same molecule, the growth in the assay with SNB-75 CNS is 94.3%; in the assay on SNB-19 CNS it was 96.3%; with U251 CNS, 97.5%; with PC-3 prostate it was 92.4%; in the assay on SK-MEL-5 melanoma, 99.6%; in the assay with UACC-62 melanoma, 92.1%. The growth is 94.3% with LOX IMVI melanoma and 106% in the assay with SK-MEL-28 melanoma.
For `CCn1c(=S)sc2c(Nc3ccc(F)cc3)nc(-c3cccnc3)nc21`, the growth in the assay on DU-145 prostate is 77.5%; with K-562 leukemia, 77.1%; in the assay on MALME-3M melanoma, 83.9%; with MDA-MB-231 breast it was 75%; in the assay on RXF 393 renal it was 78.6%; in the assay with SF-268 CNS, 56.4%. Further, the growth in the assay with SF-295 CNS is 50.6%; in the assay on SF-539 CNS it was 41.5%; with UACC-257 melanoma it was 78.9%; in the assay on M14 melanoma it was 74.1%; with HCT-15 colon, 88.2%; with HT29 colon it was 41.6%. The growth with SNB-75 CNS is 13.7%; in the assay with SNB-19 CNS, 78.9%; in the assay on U251 CNS it was 34.3%; in the assay on PC-3 prostate, 56%; with SK-MEL-5 melanoma it was 87.7%; in the assay on UACC-62 melanoma, 56.7%. For the same molecule, the growth in the assay on LOX IMVI melanoma was 69.5%; with SK-MEL-28 melanoma, 86.2%.
Turning to `N#CCSc1nnc2n(Cc3ccccc3)c(=O)c3c4c(sc3n12)CCCC4`, the growth with DU-145 prostate was 107%; in the assay on K-562 leukemia, 70.5%; with MALME-3M melanoma, 99.5%; in the assay with MDA-MB-231 breast, 98.8%; with RXF 393 renal, 83%; in the assay with SF-268 CNS it was 98%. Moreover, the growth is 102% in the assay on SF-295 CNS; 104% in the assay with SF-539 CNS; 98.9% in the assay on UACC-257 melanoma; 109% in the assay with M14 melanoma; 96.2% in the assay with HCT-15 colon; 111% in the assay on HT29 colon. In addition, the growth in the assay with SNB-75 CNS is 91.1%; in the assay with SNB-19 CNS it was 104%; with U251 CNS it was 101%; with PC-3 prostate it was 95.2%; with SK-MEL-5 melanoma, 95.3%; with UACC-62 melanoma, 95.6%. Moreover, the growth in the assay with LOX IMVI melanoma is 98.1%; in the assay on SK-MEL-28 melanoma, 116%.
For the molecule `c1ccc(C2=NN[C@H](c3cn(-c4ccccc4)nc3-c3ccccc3)C2)cc1`, the growth is 56.1% with DU-145 prostate; 85.2% in the assay on K-562 leukemia; 53.4% in the assay with MALME-3M melanoma; 14% in the assay with MDA-MB-231 breast; 32.1% in the assay on RXF 393 renal; 52% in the assay with SF-268 CNS. In addition, the growth with SF-295 CNS is -23.8% (active); in the assay on SF-539 CNS it was 38.5%; in the assay with UACC-257 melanoma, 65.2%; with M14 melanoma, 45.6%; in the assay with HCT-15 colon, 86.5%; in the assay with HT29 colon, 65.2%. For the same molecule, the growth is -32.7% (active) in the assay on SNB-75 CNS; 55% in the assay on SNB-19 CNS; 7.2% (active) in the assay with U251 CNS; 43.5% in the assay on PC-3 prostate; 64% with SK-MEL-5 melanoma; 90.3% in the assay with UACC-62 melanoma. The growth in the assay with LOX IMVI melanoma was 24.4%; with SK-MEL-28 melanoma it was 50.2%.
As for `S=C1CCSC(=S)N1CCCN1C(=S)CCSC1=S`, the growth in the assay on DU-145 prostate is 73.3%; in the assay with K-562 leukemia it was 29.4%; in the assay on MALME-3M melanoma, 74.2%; in the assay on MDA-MB-231 breast it was 75.3%; in the assay with RXF 393 renal, 57.9%; with SF-268 CNS, 87.2%. Further, the growth in the assay with SF-295 CNS was 105%; in the assay with SF-539 CNS, 71.6%; in the assay on UACC-257 melanoma, 89%; in the assay with M14 melanoma, 83.1%; in the assay with HCT-15 colon, 51.4%; with HT29 colon, 67.8%. Further, the growth in the assay on SNB-75 CNS was 70%; in the assay with SNB-19 CNS, 89.7%; in the assay on U251 CNS, 83.2%; in the assay with PC-3 prostate, 69.1%; in the assay with SK-MEL-5 melanoma, 91.5%; with UACC-62 melanoma, 50.4%. The growth in the assay on LOX IMVI melanoma was 38.2%; with SK-MEL-28 melanoma, 86.6%.
